Source: PubChem BioAssay (Tox21)
Values joined by “and” are separate entries in the source; they are usually repeats but may differ in a detail not shown here. Equal values may be shown once. Inconclusive results are not listed. Where a call stands in place of a potency, no number is given. The source holds several records for some structures; these can differ, active in one and inactive in another. Active and inactive are the calls of the source. The call rests on the fitted dose curve; in most records, active means well fitted cell-killing curve with a large enough effect in the repeat runs; inconclusive means weak or mixed curves, or effect the other way; inactive means no such curve, though single readings can be large or run the other way.

assay: qHTS assay to identify small molecule antagonists of the sonic hedgehog signaling (Shh) pathway - cell viability counter screen (AID 1259367); conditions: NIH/3T3 Gli1-Luc viability, CellTiter-Fluor, 24 h; series mostly up to 92.4 µM; viability change, negative = cytotoxic: at the top concentration; further: nearly all actives have a fitted effect of over 55% in size
Description: National Center for Advancing Translational Sciences [NCATS]
NIH Chemical Genomics Center [NCGC]
U.S. Environmental Protection Agency [EPA]
National Institutes of Environmental Health Sciences [NIEHS]
National Toxicology Program [NTP]
U.S. Food and Drug Administration [FDA]
The sonic hedgehog (Shh) pathway is essential for normal embryonic development. Dysregulation of the Shh pathway can cause severe developmental defects in organs. Therefore chemicals that interfere with the pathway are potential developmental toxicants. A cell line designated 3T3Gli1-Luc (DMB/OARSA/CFSAN/FDA, Laurel, MD), a NIH/3T3 derived clone containing stably integrated Gli1-Luc reporter is used to detect chemical interference of the Shh pathway, by changes in the expression of the firefly Luc gene under the control of the Gli1 transcriptional response element. This cell line was used to screen Tox21 libraries for identifying and prioritizing the potential developmental toxicants that interfere Shh pathway. Conditioned medium-stimulated mode was used to screen for chemicals inhibiting Shh signaling. The cytotoxicity of the compounds was tested in parallel by measuring the cell viability using CellTiter-Fluor assay system (Promega, Madison, WI) in the same wells.
Tox21 Assay Protocol Summary:
3T3 Gli1-Luc cells were dispensed at 2,000 per well in 5uL of culture medium into white solid bottom 1536-well plates (Greiner Bio-One, Monroe, NC) using a Multidrop Combi (Thermo Scientific, Waltham, MA) dispenser. The assay plates were incubated at 37 C and 5% CO2 for 4hr, and then 23nL of compounds dissolved in DMSO and positive control were transferred using a Pintool station (Wako, San Diego, CA). The compound transfer was followed by the addition of 1ul conditioned medium or assay buffer using two separate tips of Flying Reagent Dispenser (FRD, Aurora Discovery, San Diego, CA). The assay plates were incubated at 37C and 5% CO2 for 24hr. For viability read, after 23hr of compound treatment, 1uL of CellTiter-Fluor reagent (Promega Corporation, Madison, WI) was added to each well of the assay plates using Flying Reagent Dispenser (FRD, Aurora Discovery, San Diego, CA) and incubated the assay plates at 37C for 1hr. The fluorescence signal was quantified using a ViewLux plate reader (Perkin Elmer, Shelton, CT).
Potency means the concentration at half of the fitted maximal effect.

| SMILES | Potency | viability change, negative = cytotoxic |
| --- | --- | --- |
| CCCCCCCCC(=O)O | inactive |  |
| O=C1C(N(CO)C(=O)NCO)N(CO)C(=O)N1CO (stereo not given) | inactive |  |
| CC(C)c1ccc(C(C)C)cc1 | inactive |  |
| CC/C(C)=N/O | inactive |  |
| CCCCCCCC(=O)O | inactive |  |
| OC1CCCCC1 | inactive |  |
| COC(=O)CCCCC(=O)OC | inactive |  |
| Cc1ccc(C(C)C)cc1 | inactive |  |
| CCCN(CCC)C(=O)SCC | inactive |  |
| CCCCCCCCCCCCCC(=O)O | inactive |  |
| Cc1cc(C)cc(O)c1 | 2.44 µM (active) and inactive |  |
| O=Cc1ccc(CO)o1 | inactive |  |
| CC(C=O)Cc1ccc(C(C)(C)C)cc1 (stereo not given) | inactive |  |
| Cc1ccccc1C=O | inactive |  |
| Brc1ccc(Oc2ccc(Br)cc2)cc1 | inactive |  |
| Cc1ccc(C)c(S(=O)(=O)O)c1 | inactive |  |
| COc1c2ccoc2cc2oc(=O)ccc12 | inactive |  |
| Nc1nc(N)c2nc(-c3ccccc3)c(N)nc2n1 |  | -14.6% (inactive) |
| CC(=O)C(C)C | inactive |  |
| CS(=O)(=O)c1ccc(Cl)cc1 | inactive |  |

| SMILES | Potency | viability change, negative = cytotoxic |
| --- | --- | --- |
| CC(C)(C)NC[C@H](O)COc1nsnc1N1CCOCC1 | inactive |  |
| O=C(O)C1=NN(c2ccc(S(=O)(=O)O)cc2)C(=O)C1 | inactive |  |
| CC(=O)OC[C@H]1O[C@@](COC(C)=O)(O[C@H]2O[C@H](COC(C)=O)[C@@H](OC(C)=O)[C@H](OC(C)=O)[C@H]2OC(C)=O)[C@@H](OC(C)=O)[C@@H]1OC(C)=O | inactive |  |
| NC1CCCCC1N (stereo not given) | inactive |  |
| COc1c(Cl)ccc(Cl)c1C(=O)O | inactive |  |
| NC(=O)c1ncn([C@@H]2O[C@H](CO)[C@@H](O)[C@H]2O)n1 | inactive |  |
| OB(O)O | inactive |  |
| CCCCCCCCO | inactive |  |
| C=C(CC(=O)O)C(=O)O | inactive |  |
| N[C@@H](Cc1cc(I)c(Oc2ccc(O)c(I)c2)c(I)c1)C(=O)O | inactive |  |
| CCN(CC)CCNC(=O)c1ccc(N)cc1 | inactive |  |
| CCCCCC(C)=O | inactive and 54.5 µM (active) |  |
| CC(=O)CC(=O)N(C)C | inactive |  |
| C1CCCNCC1 | inactive |  |
| CC(COCC(C)OC(=O)c1ccccc1)OC(=O)c1ccccc1 (stereo not given) | inactive |  |
| COC(=O)OC | inactive |  |
| CCc1cccc(O)c1 | inactive |  |
| Nc1cccc(N)n1 |  | 16.8% (inactive) |
| C[n+]1ccn(CCO)c1 | inactive |  |
| C=C(C)CC(C)(C)C | inactive |  |
